# Laboratory results: PubChem BioAssay AID488802 (Broad Institute, 2010)
# Measured potencies and affinities stand elsewhere. A number with no mark means an inactive call. No rule for the calls is given here.
# Assay: single-agent growth inhibition of C. albicans, dose response, counter-screen for antifungal drug resistance project, C. albicans CaCi-2, dry powder (AID 488802)
# Details: C. albicans CaCi-2 (fluconazole-resistant clinical isolate) growth, no fluconazole, Alamar Blue, 48 h; series mostly up to 26 µM; activity change, negative = inhibition: at the top concentration
row,Compound,"activity change, negative = inhibition"
1,CCCCNC(=O)N1CCN(c2ccnc3cc(Cl)ccc23)CC1,-7.56%
2,O=C(c1csc2ccccc12)N1CCN(c2ccnc3cc(Cl)ccc23)CC1,3.03%
3,COC(=O)Cn1nc(-c2ccc(C)cc2)c2ccccc21,-30.7%
4,COc1ccc(OC)c2c(C)cc(N3CCN(C(=O)c4ccc(Cl)cc4)CC3)nc12,-9.23%
5,COC(=O)Cn1nc(-c2ccc(Cl)cc2)c2ccccc21,-11.2%
6,O=C(c1ccc(Cl)cc1)N1CCN(c2cc(C(F)(F)F)nc3ccccc23)CC1,-13.8%
7,COc1ccc2c(c1)c1nc3n(c(=O)c1n2CC(=O)N1CCC(C)CC1)CCS3,13.5% [at 2.6 µM]
8,COC(=O)Cn1nc(-c2ccccc2)c2ccccc21,-40.4%
9,O=C(O)c1nn(Cc2ccc(Cl)cc2)c2ccccc12,-23.6%
10,O=C(C1CC1)N1CCN(c2ccnc3cc(Cl)ccc23)CC1,-23.3%
11,O=C(Cn1nc(-c2ccccc2)c2ccccc21)N1CCc2ccccc2C1,-15.2%
12,COC(=O)Cn1nc(-c2ccccc2)c2cc(Cl)ccc21,4.23%
13,O=C(Cn1c2ccccc2c2nc3n(c(=O)c21)CCS3)N1CCCC1,9.78%
14,COC(=O)Cn1nc(C)c2ccccc21,11%
15,O=C(Cn1nc(-c2ccccc2)c2ccccc21)NCc1ccc(Cl)cc1,-10.8%
16,CCOC(=O)c1nn(Cc2ccc(Cl)cc2)c2ccccc12,-15.9%
17,O=C(c1ccccc1)N1CCN(c2ccnc3cc(Cl)ccc23)CC1,-30.1%
18,O=C(c1cccs1)N1CCN(c2ccnc3cc(Cl)ccc23)CC1,-9.52% [at 12 µM]

row,Compound,"activity change, negative = inhibition"
1,O=C(Cn1c2ccccc2c2nc3n(c(=O)c21)CCCS3)c1ccc(F)cc1,6.11%
2,CCN(CC)C(=O)Cn1c2ccccc2c2nc3n(c(=O)c21)CCS3,5.76%
3,O=C(O)c1c2ccccc2nn1Cc1ccc(Cl)cc1,-17.9%
4,CC1CCN(C(=O)Cn2c3ccc(F)cc3c3nc4n(c(=O)c32)CCCS4)CC1,0.966%
5,O=C(c1ccc(Cl)cc1)N1CCN(c2ccccn2)CC1,-37.2%
6,O=S(=O)(c1ccc(Cl)cc1)N1CCN(c2ccnc3cc(Cl)ccc23)CC1,-32.2%
7,O=C(Cn1nc(-c2ccccc2)c2cc(Cl)ccc21)N1CCOCC1,14.3%
8,CCCNC(=O)Cn1nc(-c2ccccc2)c2ccccc21,7.83%
9,COc1ccc2c(c1)c1nc3n(c(=O)c1n2CC(=O)N1CCC(Cc2ccccc2)CC1)CCS3,7.8%
10,c1ccc(-c2n[nH]c3ccccc23)cc1,18.7%
11,O=C(c1ccc(Cl)cc1)N1CCN(c2ccc(Cl)cc2)CC1,-1.08%
12,O=C(Cn1c2ccccc2c2nc3n(c(=O)c21)CCS3)NCCc1ccc(Cl)cc1,19.3%
13,O=c1c2[nH]c3ccccc3c2nc2n1CCS2,-34.9%
14,O=C(Cn1nc(C(=O)N2CCCCC2)c2ccccc21)N1CCOCC1,28.7%
15,CCOC(=O)c1c2ccccc2nn1Cc1ccc(Cl)cc1,-15.6%
16,O=C(Nc1ccc(C(F)(F)F)cc1)N1CCN(c2ccnc3cc(Cl)ccc23)CC1,-34.5%
17,CNC(=O)Cn1nc(-c2ccccc2)c2ccccc21,-11.6%
